Screens from PubChem BioAssay.
NadD block – inhibitors of S. aureus NadD, primary screen, biochemical, colorimetric, uHTS. Nicotinate-nucleotide adenylyltransferase NadD (Staphylococcus aureus N315). hit rate 0.78% among 360,000. inhibition, % at 20 µM. purified NadD enzyme, colorimetric absorbance read-out; in the data active means inhibition above about 26%
esBAF inh – Bmi1 luciferase reporter increase in mESCs, primary screen, esBAF inhibitor project, mouse ES cells, Bmi1 luciferase knock-in, single point; reporter increase, % at 12.5 µM; hit rate 2% among 350,000; 24 h; 100% = twice the neutral-well signal; in the data active means activation above about 40%; inconclusive means no clear call, values can overlap the other calls;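 further: 0% = median of the plate's neutral control wells and 100% = double that signal; a rise in the Bmi1 reporter signal indicates esBAF inhibition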
Vif inh – HIV Vif self-association inhibitors, primary screen, imaging, HEK293T, single point; HEK293T cells, Vif self-association by quenched fluorescence, 24 h; inhibition, % at 7.49 µM; hit rate 0.35% among 340,000; in the data active means inhibition above about 50%, passing the limit was not always enough; inconclusive means no clear call, values can overlap the other calls; inactive means below about 31%
NR3A LBD binder – binders of NR3A ligand-binding domain, primary screen, biophysical, differential scanning fluorimetry, uHTS; NR3A LBD differential scanning fluorimetry, Tm shift; 0% = protein alone, 100% = glycine-bound protein; Tm shift relative to glycine control, % at 25 µM; hit rate 2.5% among 340,000;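 active means melting temperature shift of at least 10% of the positive control shift, at one fixed dose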
SMARCA2 activ – SMARCA2 (BRM) function activators, primary screen, cell-based, luminescence, high throughput; hit rate 1% among 370,000; activation, % at 9.1 µM; MG213 cells, MMTV-luciferase reporter, dexamethasone, overnight; in the data active means activation above about 7.8%;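 further: 0% = vehicle wells and 100% = reference activator wells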
SKN-1 inh – suppressors of acrylamide-induced Pgst-4::GFP reporter in worms, primary screen, SKN-1 inhibitor project, whole organism, uHTS, GFP/RFP fluorescence ratio, strain VP596; hit rate 0.49% among 360,000; inhibition, % at 21.8 µM; AID 624304, 2012; C. elegans VP596 Pgst-4::GFP/RFP ratio, 24 h;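 active means interference check ratio from 0.5 to 1.5 plus GFP to RFP signal ratio inhibition reaching or exceeding a fixed threshold, cut at about 30% in these data, passing the limit was not always enough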
SMARCA2 conf – SMARCA2 (BRM) function activators, confirmation, cell-based, luminescence, triplicate; activation, % at 9.1 µM; hit rate 30% among 3,500; shares compounds with SMARCA2 activ; MG213 cells, MMTV-luciferase with dexamethasone, overnight; MG213 cells expressing E1A, Rb sequestered; DMSO wells 0%, reference activator 100%;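 active means activation above its plate's cutoff, the mean activation of tested wells plus 3 SD, cut at about 7.9% in these data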
GAL4-VP16 Luc – GAL4-VP16 luciferase reporter activation, counter-screen for SMARCA2 (BRM) activator project, cell-based, pG5luc, luminescence, high throughput. shares compounds with SMARCA2 activ. HEK293 GAL4-VP16 pG5luc reporter; scaled: DMSO wells 0%, SAHA wells 100%. activation, % at 9.1 µM. hit rate 41% among 3,500. AID 686939, 2013;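 active means activation above the solvent-only control well mean plus 3 SD, averaged across control plates, cut at about 5.2% in these data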
An asterisk follows results filed as active; u = inconclusive; x = no result shown. The list is not random: actives were taken first. Their share in the collection is about 5.2%.

SMILES	NadD block	esBAF inh	Vif inh	NR3A LBD binder	SMARCA2 activ	SKN-1 inh	SMARCA2 conf	GAL4-VP16 Luc
CC(C)C(=O)Nc1ccc(C=C2C=Cc3ccccc32)cc1	-5	u	6	x	5	19	x	x
N#CC1=C(N)Oc2n[nH]c(-c3ccccc3)c2C1c1cccnc1 (centres undefined)	-3	-4	x	0	4	28	x	x
CNC[C@@H]1Oc2ccc(NC(=O)Nc3ccccc3)cc2CC(=O)N([C@H](C)CO)C[C@@H]1C	x	1	x	x	x	x	x	x
COC(=O)C[C@H]1C[C@H]2c3cc(NC(=O)NC4CCCCC4)ccc3O[C@H]2[C@@H](CO)O1	x	-4	x	x	x	x	x	x
CC(C)CCN(C(=O)c1ccccn1)c1c(N)n(Cc2ccccc2)c(=O)[nH]c1=O	15	-2	-2	-2	8.3*	7	-5	0
COc1cc(/C=N\NC(=O)OC(C)(C)C)ccc1OC(=O)c1ccco1	-7	x	7	-2	0	-1	x	x
O=C1NC2c3ccccc3CC2O1 (centres undefined)	-2	-4	-8	1	1	21	x	x
CNC(=O)C[C@@H]1CC[C@H]2[C@@H](COc3ccc(NC(=O)Nc4ccc(C)cc4)cc3C(=O)N2C)O1	x	5	x	x	x	x	x	x
C[C@H](CO)N1C[C@H](C)[C@@H](CN(C)Cc2ccc(Oc3ccccc3)cc2)Oc2ccc(NC(=O)c3ccncc3)cc2CC1=O	x	-3	x	x	x	x	x	x
CC(C)[C@H](CO)Nc1nc(NCc2ccc(S(N)(=O)=O)cc2)c2ncn(C(C)C)c2n1	2	-1	-1	0	10*	13	7.9*	0
O=C(Nc1ccc2c(c1)OCCO2)C(=O)c1c[nH]c2ccccc12	-10	0	0	-24	2	-1	x	x
Cc1ccc(-n2nc3c(c2NC(=O)c2cccs2)CS(=O)(=O)C3)cc1	-2	-1	-4	-1	14*	-2	1	0
CCC(=O)N(C)C[C@H]1Oc2cc(C#CC(C)(C)O)ccc2S(=O)(=O)N([C@H](C)CO)C[C@@H]1C	x	2	x	x	x	x	x	x
Cc1ccc(S(=O)(=O)Nc2ccc3c(c2)CC(=O)N([C@@H](C)CO)C[C@@H](C)[C@@H](CN(C)Cc2ccncc2)O3)cc1	x	-4	x	x	x	x	x	x
CN(C)c1ccc(C=C2C=Cc3ccccc32)cc1	9	-11	1	-5	9.3*	3	3	11*
CNC[C@H]1Oc2c(NC(=O)Nc3ccc(OC)cc3)cccc2C(=O)N([C@H](C)CO)C[C@@H]1C	x	4	x	x	x	x	x	x
CCOc1cc(/C=N/Nc2cccc(C(=O)O)c2)ccc1OC(=O)c1ccccc1	14	-69	-3	-2	11*	3	5	18*
O=C1Nc2ccccc2N(C(=O)c2c(F)cccc2F)C1c1nc2ccccc2[nH]1 (centres undefined)	12	x	x	x	10*	11	4	10*
Cc1cccn2c(=O)c3cc(C(=O)NC4CCCCC4)c(=N)n(Cc4ccccc4)c3nc12	13	-2	8	-1	-3	-1	x	x
O=C(N/N=C/c1ccc(OC(=O)c2ccccc2)cc1)c1cccc(O)c1	2	x	-1	-3	10.0*	-6	4	0
N#Cc1c(N)nc2c(c1N)CC(CCl)O2 (centres undefined)	19	x	-6	-3	9.7*	6	-6	0
CC(=O)N(C)C[C@@H]1Oc2cc(C#CC(C)C)ccc2S(=O)(=O)N([C@H](C)CO)C[C@H]1C	x	-3	x	x	x	x	x	x
Clc1ccc2c(c1)-c1ccccc1C1=NCCN12	-5	x	-4	x	16*	1	313*	5
CC(CN1C(C)CCCC1C)OC(=O)c1ccccc1Cl (centres undefined)	-8	-4	0	1	-5	2	x	x
Cc1cccn2c(=O)c3cc(C(=O)NCCN4CCOCC4)c(=N)n(CCc4ccccc4)c3nc12	2	3	1	1	11*	-13	2	1
SMILES	NadD block	esBAF inh	Vif inh	NR3A LBD binder	SMARCA2 activ	SKN-1 inh	SMARCA2 conf	GAL4-VP16 Luc
Clc1cccc(/C=N/Nc2nc(Cl)nc3ccccc23)c1	23	52*	4	0	11*	-3	11*	11*
Cc1ccc(Sc2c(C)[nH]n(C(C)(C)C)c2=O)cc1	-2	x	0	0	3	-8	x	x
CSc1ccc(/C=N/NC(=O)c2cc(O)cc(O)c2)cc1	0	1	-18	13*	9.3*	-1	9.4*	5.4*
O=C(C[C@H]1CC[C@H]2[C@@H](COC[C@@H](O)CN2CCC(F)(F)F)O1)NCc1ccc(Oc2ccccc2)cc1	x	-3	x	x	x	x	x	x
Clc1ccccc1CO/N=C1\CCCc2nonc21	-7	x	13	-2	0	13	x	x
CC1CN(c2ccccc2)CCN1C(=O)c1cc(COc2c(F)cccc2F)on1 (centres undefined)	4	2	8	-1	1	-8	x	x
O=c1c2ccccc2nc2c3ccccc3c(NCCN3CCOCC3)nn12	x	x	x	x	33*	x	45*	0
CCOC(=O)c1cnc2c(C(=O)OC)cccc2c1NCc1ccco1	-4	x	1	-1	8.0*	9	7	1
Cc1ccc(-n2nc3c(c2NC(=O)c2ccco2)CS(=O)(=O)C3)cc1C	-2	-8	-2	5	8.8*	12	4	1
COc1ccc(NC(=O)C/C(C)=N/NC(=O)c2ccccn2)c(OC)c1	1	x	13	-1	10.0*	15	2	5.8*
Cc1cc(C)nc(N2CCC(C(=O)NC3CCCCCC3)CC2)n1	-5	-2	-1	-1	3	0	x	x
C/C(CC(=O)Nc1ccc2c(c1)OCO2)=N\NC(=O)c1ccccc1N	0	x	2	1	17*	6	-2	2
O=c1c(Cl)c(NCCCO)cnn1-c1nc2ccccc2[nH]1	-4	-16	20	-1	22*	10	17*	18*
